Rows were chosen to be rich in hits. Some 4.2% of all compounds tested hit in one or more screens of this group.
PLK1 PBD inh – qHTS for Inhibitors of PLK1-PDB (polo-like kinase 1 - polo-box domain): Primary Screen | Plk1 PBD binding of FITC phosphopeptide, fluorescence polarization | 360,000 tested, 2.8% active | Potency, µM, for the others: max response, negative = inhibition, actives largely listed as inhibitors | Serine/threonine-protein kinase PLK1 (Homo sapiens), P53350; further: series mostly up to about 57 µM; nearly all actives have a fitted effect of over 65% in size
ALOX12 inh – Primary qHTS assay for inhibitors of human arachidonate 12S-lipoxygenase (ALOX12): Round 2; purified 12hLO, xylenol orange hydroperoxide absorbance; Potency, µM (doses to about 108 µM), without a hit: at the top dose activity change, negative = inhibition, actives largely listed as inhibitors; 580,000 tested, 1.1% active
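Hydroperoxide product was detected by ferrous iron/xylenol orange as the 573 to 405 nm absorbance ratio. Arachidonic acid at 40 uM (final) was turned over for 30 min at room temperature by 150 nM human 12hLO, pH 7.0 Hepes buffer, after 15 min compound preincubation.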
VDR inh – Inhibitors of the vitamin D receptor (VDR): qHTS; Vitamin D3 receptor (Homo sapiens), P11473; VDR-SRC2-3 peptide fluorescence polarization, 2 h; Potency, µM, without a hit: max response, negative = inhibition, hits mostly inhibitors; 400,000 tested, 0.93% active; AID 504847, 2011
Target sequence (P11473 whole entry, looked up): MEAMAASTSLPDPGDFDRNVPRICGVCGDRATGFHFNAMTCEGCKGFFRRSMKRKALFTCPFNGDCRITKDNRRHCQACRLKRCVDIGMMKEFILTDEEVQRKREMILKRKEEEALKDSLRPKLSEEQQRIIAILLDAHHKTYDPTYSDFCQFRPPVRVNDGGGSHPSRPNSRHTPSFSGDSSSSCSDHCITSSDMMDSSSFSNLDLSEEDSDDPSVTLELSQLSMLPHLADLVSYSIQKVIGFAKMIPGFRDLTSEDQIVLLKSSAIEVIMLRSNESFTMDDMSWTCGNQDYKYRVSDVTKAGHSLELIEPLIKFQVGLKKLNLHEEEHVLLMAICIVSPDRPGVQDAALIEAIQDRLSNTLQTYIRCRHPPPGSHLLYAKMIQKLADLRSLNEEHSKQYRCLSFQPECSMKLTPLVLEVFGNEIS
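Fluorescence polarization assay measuring small-molecule disruption of VDR binding to the coregulator peptide SRC2-3. Compounds were pin-transferred (23 nl) into the reagent mix and incubated 2 h at room temperature before reading.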
Sfp inh – qHTS Assay for Inhibitors of Bacillus subtilis Sfp phosphopantetheinyl transferase (PPTase). 310,000 tested, 3.5% active. Biochemical Sfp PPTase activity, qHTS. Potency, µM, inactives show largest response in the series, negative = inhibition, actives largely listed as inhibitors. 4'-phosphopantetheinyl transferase ffp (Bacillus subtilis), Q9F4F7. AID 1490, 2009;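 further: the enzyme is Sfp with the accession as filed and its product quenches rhodamine fluorescence; 0% = enzyme reaction without inhibitor and -100% = no enzyme wells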
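Compounds were incubated with enzyme (final 15 nM) for 15 min at room temperature before substrate addition started the reaction. Fluorescence at 525 nm excitation, 598 nm emission was recorded immediately and after 30 minutes.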
Starred values were filed as active, the others as inactive; ? = inconclusive; nt = no result shown; ! = a repeat was not active; [ ] = dose if it differs, or a comment. The call rests on the fitted dose curve; in most records, active means well fitted curve in the direction sought with a large enough effect; inconclusive means small, poorly fitted or top-dose-only effect, or another doubt; inactive means no such curve, though single readings can be large; an effect the other way counts as inactive or inconclusive. Unless noted, on the % scale 0 is the no-effect control and ±100 the full control effect; potency means the concentration at half of the fitted maximal effect.

SMILES	PLK1 PBD inh	ALOX12 inh	VDR inh	Sfp inh
O=[N+]([O-])c1cc(S(=O)(=O)Nc2cccc(C(F)(F)F)c2)ccc1-n1nnc2ccccc21	26.7µM*	0.2%	10.4%	21.4%
COc1ccc(NC(=O)CSc2n[nH]c(-c3ccco3)n2)cc1	-0.2%	2.6%	0.4%	-18.3%
CCCn1nc(C(=O)NCC(c2cccs2)N2CCCC2)c2ccccc2c1=O (stereo not given)	nt	-17.1%	nt	nt
Cc1ccc(-c2nc(CN3CCCCC3)cc(CN3CCCCC3)c2O)cc1	-11.7%	-13.5%	11.6%	39.8µM*
CC(C)C(CNC(=O)c1nccnc1N)Nc1ccccc1 (stereo not given)	nt	-1.1%	nt	nt
CC(=O)Nc1cccc(-c2csc(Nc3cc(C)ccn3)n2)c1	-11.8%	1.7%	-2.5%	-12.9%
CCN1C(=O)S/C(=C/c2c(OCc3ccc(C(=O)O)cc3)ccc3ccccc23)C1=O	37.7µM*	-25.7%	?	?
CCCOc1ccc(Cc2nn3c(=O)/c(=C/c4ccco4)sc3nc2=O)cc1	-10.9%	?	-6.9%	50.1µM*
C/C=C1\COC(C(=O)NCc2ccccc2)(C(F)(F)F)C=C1C=C1CCCCC1 (stereo not given)	-14.1%	?	79.4µM*!	-8.1%
Cc1ccc(/C=C/C(=O)c2cc(Br)ccc2OC(=O)c2ccco2)cc1	-22.2%	?	-2.0%	5.5%
CCOc1ccc(S(=O)(=O)Nc2cc(Sc3ncn[nH]3)c3oc(=O)sc3c2)cc1	nt	nt	nt	7.94µM*
COc1ccc(CNC(=O)C2CCCN(Cc3nc(-c4cccc(C)c4)oc3C)C2)cc1 (stereo not given)	-0.9%	-14.8%	12.3%	56.2µM*
Nc1cc([N+](=O)[O-])ccc1Nc1ccc(O)cc1	-29.2%	?	-26.9%	56.2µM*
CCOc1ccccc1C(=O)N(Cc1ccc(C)o1)C1CCS(=O)(=O)C1 (stereo not given)	18.9µM*	62.8%	?	-2.2%
COc1nc(N/N=C/c2ccc(-c3ccccc3[N+](=O)[O-])o2)nc(N2CCOCC2)n1	-26.6%	-19.3%	?	14.1µM*
Oc1ccc2ccccc2c1C1Nc2cccc3cccc(c23)N1	-8.6%	?	-10.9%	-8.8%
Cc1nnc(N2C(=O)C(O)=C(C(=O)c3ccco3)C2c2ccc(F)cc2)s1 (stereo not given)	-24.4%	?	-19.8%	-12.2%
CC1CCCN(S(=O)(=O)c2ccc(NC(=O)C3CCN(C(=O)c4ccco4)CC3)cc2)C1 (stereo not given)	-1.0%	-8.7%	?	8.1%
Cc1ccc(-n2nc3cc(C)c(NC(=S)NC(=O)/C=C/c4ccco4)cc3n2)cc1	-16.0%	44.7µM*	-19.3%	?
CCOc1cc(=O)n2c(c1C(=O)NCc1ccc(C)o1)CCCCC2	nt	38.3%	nt	nt
O=C1CO[C@H]2CN(Cc3ccccc3F)C[C@H]2N1c1ccccc1	nt	-6.6%[176 µM]	nt	nt
C=CCNC(=O)CCCOc1cc(C)ccc1C	26.7µM*	?	-24.9%	-21.3%
Cc1ccc(C)n1-c1ccc(C(=O)NN)cc1	2.99µM*	-0.7%	?	-1.2%
Cc1ccn2c(-c3n[nH]c(=S)n3Cc3ccccc3)c(C)nc2c1	-15.7%	8.91µM*	-5.3%	-21.7%
CC1C(=O)Nc2ccc(-c3csc(NC4CCCC4)n3)cc21 (stereo not given)	nt	15.8µM*	nt	nt
SMILES	PLK1 PBD inh	ALOX12 inh	VDR inh	Sfp inh
CON(C)C(=O)CC1(CN(Cc2ccccc2)C(=O)OC(C)(C)C)CCCCC1	7.5%	-9.0%	?	nt
O=C(c1c[nH]c2ccc(S(=O)(=O)N3CCOCC3)cc2c1=O)N1CCN(c2ccccn2)CC1	-4.0%	356.3%	0.8%	12.8%
COc1ccc(CN2CCN(Cc3ccc(C(F)(F)F)cc3)CC2)c(OC)c1	0.2%	-62.3%	-2.4%	70.8µM*
COc1ccccc1CN1CCN(C(CC(C)C)c2nnnn2Cc2cccs2)CC1 (stereo not given)	-2.1%	?	-2.4%	89.1µM*
COC(=O)CCC(=O)Nc1cccc2c(NC(=O)CCC(=O)OC)cccc12	-22.0%	?	8.8%	15.1%
Cc1ccc(Nc2nc(=O)c3cccnc3s2)cc1	-4.6%	?	21.8%	8.3%
C[C@@H]1CN([C@@H](C)CO)S(=O)(=O)c2ccc(C#CC3CCCCC3)cc2O[C@@H]1CN(C)Cc1cccnc1	-18.1%	14.1µM*	nt	nt
COc1ccc(-c2nc(CSCC(=O)N3CCN(c4cccc(C)c4C)CC3)c(C)o2)cc1OC	nt	-26.9%	4.0%	nt
Cc1ccc(CNC(=O)CCc2ccc(S(=O)(=O)NC3CCCCC3)cc2)cc1	29.9µM*	75.2%	-22.7%	7.9%
O=C(O)C1CC(=O)N(c2ccc(F)cc2)C1 (stereo not given)	26.7µM*	2.1%	?	16.6%
Cc1ccc(SCCN2CCN(Cc3ccccc3)CC2)cc1	-4.4%	?	-0.8%	-50.2%
O=C1/C(=C/c2ccccc2)CCc2ccc(Cl)nc21	-12.0%	1.0%	50.1µM*	nt
COc1ccc(/C=C2\SC(=S)N(C(Cc3ccccc3)C(=O)O)C2=O)cc1 (stereo not given)	26.7µM*	17.8µM*	-17.3%	-42.1%
COC(=O)c1ccc(/C=C/C(=O)c2cccc(OC)c2)cc1	-18.3%	-24.0%	22.4µM*	?
CCNC(=S)Nc1cccc(C#N)c1	nt	13.3%	nt	nt
CN(CC(=O)Nc1ccc(F)c(F)c1F)C(=O)C1CCCN1C(=O)c1cccs1 (stereo not given)	-5.9%	1.3%	nt	nt
CN(C)S(=O)(=O)c1cccc(NC(=S)NNC(=O)c2cc3ccccc3cc2O)c1	23.8µM*	35.5µM*	-3.2%	nt
CCN(CC)c1ccc(/C=N/NC(=O)Cc2nnc(NC(=O)Nc3ccccc3)s2)cc1	-12.5%	-8.8%	5.4%	14.4%
CC(C)(C)c1ccc(C(=O)N2CCC3(CC2)N=C(c2ccccc2)NO3)cc1	nt	21.8%	nt	nt
CC(C)C(NC(=O)c1ccc(C23CC4CC(CC(C4)C2)C3)cc1)C(=O)O (stereo not given)	nt	-26.2%	nt	nt
CC(C)[C@H]1COC(c2cc(Cl)cc(Cl)c2)=N1	nt	nt	-20.3%	11.7%
c1ccc(-c2cnc(CSc3nnnn3-c3ccccc3)o2)cc1	nt	5.8%	nt	nt
CC(=O)c1ccccc1NC(=O)COC(=O)c1ccccc1NC(=O)c1ccccc1	-4.9%	-18.5%	-4.9%	28.2µM*
CCCC(C(=O)Nc1c(C)cccc1C)N1C(=O)C(=O)c2ccccc21 (stereo not given)	nt	6.31µM*	nt	nt
CC(C)Cc1oc(C(=O)O)cc1CN1CCOCC1	1.3%	-15.2%	-18.2%	-3.3%
SMILES	PLK1 PBD inh	ALOX12 inh	VDR inh	Sfp inh
COc1ccc(-c2nc(S(=O)(=O)c3ccc(C)cc3)c(N3CCCCC3)o2)cc1	nt	?	89.1µM*	nt
CCOC(=O)CSc1nc2c(c(=O)[nH]c(=O)n2C)n1C	nt	10.9%	nt	nt
COCCCn1c(=O)c2ccccc2n2c(=S)[nH]nc12	-0.1%	?	3.1%	79.4µM*
CCc1nc(NC(=O)NCc2cccnc2)nn1C	nt	64.9%	nt	nt
COc1ccc(NC(=O)c2cc(-c3ccccn3)nc3ccccc23)cc1S(=O)(=O)N(C)C	-3.7%	0.0%	-7.9%	nt
Cc1cccc(C)c1OCC(=O)Nc1c(C)nn(C)c1C	-11.8%	0.6%	5.4%	17.9%
CC(C)(C)n1nnnc1C(c1cccc(C(F)(F)F)c1)N1CCOCC1 (stereo not given)	3.7%	1.5%	9.1%	22.8%

High-throughput results: PubChem BioAssay, National Center for Advancing Translational Sciences (NCATS)
